The whole screen tested about 360,000 compounds, of which about 8,200 (2.3%) were called active. The sample as a whole holds a higher share of actives than the screen did. A number with no mark means an inactive call. Cut-off read from the data, not from the text of the source: active = inhibition above about 27%; inactive = the rest.

For the assay, the target named is Fructose-bisphosphate aldolase (Mycobacterium tuberculosis (strain ATCC 25618 / H37Rv)) (UniProt P9WQA3). The assay is described as follows: M. tuberculosis aldolase activity blockers – biochemical, fluorescence, strain H37Rv, primary screen (AID 588726).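 Note: 0% = vehicle and 100% = reference inhibitor.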 To be noted: purified M. tuberculosis FBA, fluorescence read-out, at 1 µM, stronger effect = higher value.
Chain of Fructose-bisphosphate aldolase (Mycobacterium tuberculosis (strain ATCC 25618 / H37Rv)) (P9WQA3 whole entry, looked up): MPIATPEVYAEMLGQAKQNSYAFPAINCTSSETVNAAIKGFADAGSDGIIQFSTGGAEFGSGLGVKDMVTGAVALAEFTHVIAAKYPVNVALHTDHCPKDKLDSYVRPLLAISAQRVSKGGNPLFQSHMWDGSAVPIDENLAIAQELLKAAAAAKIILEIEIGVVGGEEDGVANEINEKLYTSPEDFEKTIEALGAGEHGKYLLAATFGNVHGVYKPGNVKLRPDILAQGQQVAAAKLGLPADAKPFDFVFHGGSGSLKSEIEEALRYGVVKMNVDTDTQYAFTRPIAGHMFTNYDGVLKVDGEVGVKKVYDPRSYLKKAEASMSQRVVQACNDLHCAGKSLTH
Regarding `O=C(CN1CCC(O)(c2cccc(C(F)(F)F)c2)CC1)NCCc1ccccc1`, the inhibition was -2.53%.

For the compound `COc1ccc2c(c1)CCc1c(C(=O)N3CCCC3)noc1-2`, the inhibition is 0.6%.

Regarding `CN1CCc2c(sc3c2c(NCc2ccco2)nc2nnnn23)C1`, the inhibition is 37.5% (active).

In the case of `CN(c1ccc2nc3ccccc3c(=O)n2n1)C1CCCCC1`, the inhibition was 1.09%.

On to `CC(C)(C)n1nc(Cc2cccc3ccccc23)c(C#N)c1N`, for which the inhibition is -0.08%.

Consider `COc1ccc(CN(C)C(=O)c2cc(-c3ccc(C)cc3C)nc3ccccc23)c(OC)c1OC`, for which the inhibition is -0.53%.

As for `NC(=O)Cc1ccc2sc(-c3ccccc3)nc2c1`, the inhibition is 5.06%.

`Cc1ccc2c(cnn2C(=O)CCC(=O)NC2CCCC2)c1`: the inhibition was 2.86%.

In the case of `CCOc1ccc(C(=O)Nc2c3c(nn2-c2ccccc2)CS(=O)(=O)C3)cc1`, the inhibition is 0.76%.

On to `O=C1NC(c2ccccc2)Oc2ccccc21` (configuration not stated), for which the inhibition is 6.04%.

Turning to `O=C(NNC(=O)c1ccco1)Nc1ccccc1`, the inhibition was -0.74%.

On to `COC(=O)c1onc(-c2c(OC)cc(OC)cc2OC)c1C(=O)OC`, for which the inhibition was -3.51%.

As to `CCn1ncc(C2=NOC(C(=O)N3CCN(c4ccccc4)CC3)C2)c1C` (configuration not stated), the inhibition is 0.67%.

Take `CN(C(=O)C1CCOC1)c1nnc(-c2cccnc2)s1` (configuration not stated): the inhibition is -7.08%.

In the case of `Cc1cc(C)c(S(=O)(=O)c2ccccc2)c(OC(=O)c2c(F)cccc2Cl)n1`, the inhibition was 2.73%.

With `COc1ccccc1CNC(=O)COC(=O)CNS(=O)(=O)c1ccc(NC(C)=O)cc1`, the inhibition was -1.17%.

For `CSc1cccc(NC(=O)C2CCCN2S(=O)(=O)c2ccc3c(c2)CCC(=O)N3)c1` (configuration not stated), the inhibition was 1.45%.

For `CC(C)C(=O)Nc1ccc2c3c(cccc13)CC2`, the inhibition was -0.4%.

For the compound `Cc1cc(NC(C)C)n2c(nc3ccccc32)c1C#N`, the inhibition is 41.7% (active).

For the compound `CCCCn1c(-c2cccc(C)c2)nc2cc3[nH]c(=O)c(C(C)C)nc3cc21`, the inhibition was 87.6% (active).

Take `Cc1c(C(=O)CN2CCOCC2)[nH]c2ccccc12`: the inhibition is -0.51%.

Turning to `COC(=O)C1=C(N)Oc2cc(C)[nH]c(=O)c2C1c1ccc(Cl)cc1` (configuration not stated), the inhibition is -1.06%.

Take `CC(C)N1CCC(NC(=O)Nc2ccccc2)CC1`: the inhibition was 0%.

In the case of `Cc1noc(C)c1COc1ccc2ccc(=O)oc2c1`, the inhibition is 28.6% (active).

`O=C(NCCN1CCOCC1)c1cc(Sc2cccc(Cl)c2)nc2ccccc12`: the inhibition is -0.13%.

As for `CCN1C(=O)CS/C1=N\c1nccs1`, the inhibition was -3.46%.

For the compound `CN(C(=O)CSc1nnnn1-c1ccccc1)C1CCCCC1`, the inhibition was 5.06%.

For `CC(C)(C)N1CC(c2nc3ccccc3n2Cc2ccc(F)cc2)CC1=O` (configuration not stated), the inhibition was -9.37%.

For the compound `Cc1ccc(S(=O)(=O)N2CCN(C(=O)c3ccc(-n4cncn4)c([N+](=O)[O-])c3)CC2)cc1`, the inhibition was -0.25%.

Take `C/C(=N/NC(=O)CN1CCN(S(=O)(=O)c2ccc(Br)cc2)CC1)c1ccncc1`: the inhibition was -1.72%.

As for `Cc1noc(C)c1C(=O)OCC(=O)N1CCN(S(=O)(=O)c2ccc3ccccc3c2)CC1`, the inhibition is 3.46%.

For `CCSc1ccccc1C(=O)NCc1ccc(OC)cc1`, the inhibition is -3.44%.

As for `CC(C)(C)Nc1c(-c2cccs2)nc2ccccn12`, the inhibition is 76.1% (active).

Regarding `CC(C(=O)NCCc1ccc(S(N)(=O)=O)cc1)N1C(=O)CC(C)(C)Sc2ccccc21` (configuration not stated), the inhibition was 4.96%.

Consider `CC(=O)Oc1ccc(C(C)=O)c2c1OCCO2`, for which the inhibition was 5.05%.

With `COc1cccc(NC(=O)CN(C)C(=O)Cc2ccc(Cl)cc2Cl)c1`, the inhibition was -2.96%.

On to `O=C(CC(n1cncn1)C(Cl)(Cl)Cl)c1ccc([N+](=O)[O-])cc1` (configuration not stated), for which the inhibition was 5.32%.

Regarding `CCOC(=O)COc1cc(OCC(=O)OCC)c2c(=O)cc(-c3ccccc3)oc2c1`, the inhibition was 39.2% (active).

Regarding `CCC(=O)c1ccc(OC(=O)/C=C/c2cc(OC)c(OC)c(OC)c2)cc1`, the inhibition was 4.81%.

On to `Cc1cccn2c(=O)c3cc(C(=O)NCC4CCCO4)c(=N)n(Cc4ccc(F)cc4)c3nc12` (configuration not stated), for which the inhibition is 186% (active).

Take `Cc1c(C)n2c(SCC(=O)N3CCCC3)nnc2[nH]c1=O`: the inhibition was -0.46%.

Regarding `Cc1ccc(NC(=O)Cc2nc(COC(=O)C(C)NS(=O)(=O)c3ccc(C)cc3)cs2)cc1` (configuration not stated), the inhibition is 3.71%.

Consider `COc1cccc2oc(CCc3ccccc3)cc(=O)c12`, for which the inhibition was 33.4% (active).

As to `COc1ccc(N)c(C)c1`, the inhibition is 1.98%.

Consider `Cc1ccc(S(=O)(=O)c2cc3c(=O)n4cccc(C)c4nc3n(CCc3ccccc3)c2=N)cc1C`, for which the inhibition is -2.09%.

`O=C(NNC(=S)NC1CC2CCC1C2)c1ccc(Cl)cc1` (configuration not stated): the inhibition is -1.27%.

Regarding `Cc1cc(C)cc(NC(=O)CSCc2cnn(-c3ccccc3)c2-n2cccc2)c1`, the inhibition was -1.78%.

As to `O=C(Nc1ccc(F)cc1)c1cccnc1N1CCOCC1`, the inhibition was 1.16%.

Regarding `Cc1ccc(CNC(=O)c2ccccc2CCc2ccccc2)cc1`, the inhibition is -1.34%.

On to `O=C(Nc1ccccc1Cl)/C(Cl)=C(\Cl)S(=O)c1ccccc1` (configuration not stated), for which the inhibition is -3.21%.

Take `Cc1cc(C(=O)COc2ccc(Br)cc2F)c(C)n1C1CC1`: the inhibition is 0.29%.

As to `O=S1(=O)CC/C(=N\Nc2ccc(F)cc2)c2ccsc21`, the inhibition was 0.47%.

Consider `CC1=CC=CN2C1=NC(=O)CC2(C)C(=O)N(CC(=O)NC1CCCC1)c1ccccc1C` (configuration not stated), for which the inhibition is 164% (active).

Take `CC(=O)N(CN1C(=O)C2C3C=CC(C3)C2C1=O)c1cccc(Cl)c1` (configuration not stated): the inhibition was -0.27%.

As for `C=CCOc1ccc(/C=C/C(=O)OCC(=O)NCC2CCCO2)cc1` (configuration not stated), the inhibition was 1.08%.

With `Cc1ccc(C2=NN(C(=O)CSc3nc(N)cc(N)n3)C(c3ccco3)C2)cc1` (configuration not stated), the inhibition is 0.79%.

As to `O=c1[nH]cccc1-c1nc2ccccc2n1Cc1ccc(Cl)cc1`, the inhibition is 187% (active).

With `CCN(CC)C(=O)Oc1ccc(Br)cc1C(=O)Nc1ccc(F)c(Cl)c1`, the inhibition was -6.9%.

As to `CC1C(C)N(C(=O)CCl)c2ccccc2N1C(=O)CCl` (configuration not stated), the inhibition was -0.21%.

For `CN=C1C=C/C(=N/N=c2\ccn(O)cc2C)C=C1C`, the inhibition was -28.4%.

Regarding `O=c1[nH]nc(SCCS(=O)(=O)c2ccc(F)cc2)n1-c1ccccc1C(F)(F)F`, the inhibition was 1.24%.

Turning to `O=C(OCc1cn([C@@H]2C[C@H](c3ccc(Cl)cc3)N(Cc3cccs3)C[C@H]2O)nn1)c1ccccc1`, the inhibition was 0.72%.

For the compound `COc1ccc(NC2CC(=O)N(C)C2=O)cc1` (configuration not stated), the inhibition was 1.09%.

For `CC(=O)c1cccc(NC(=O)C2CCCN(S(=O)(=O)c3cccc4nonc34)C2)c1` (configuration not stated), the inhibition was 5.88%.

On to `N#Cc1ccccc1S(=O)(=O)N1CCN(Cc2c(O)ccc3ccccc23)CC1`, for which the inhibition is 2.66%.

Take `CCOc1ccc(OCC)c(-c2c(=O)n(OCc3ccc(Cl)cc3)c3ccccc3[n+]2[O-])c1`: the inhibition is -1.68%.

`CCOC(=O)N1CCC(c2cc(=O)n(-c3ccccc3)[nH]2)CC1`: the inhibition was 2.04%.

With `CC(C)(C)CN1CCNC(=O)C1CC(=O)NC1Cc2ccccc2C1` (configuration not stated), the inhibition was 1.64%.

Consider `FC(F)(F)c1ccccc1Cc1c(-c2ccccc2)nc2c3ccccc3ccn12`, for which the inhibition is 5.62%.

As for `COc1ccc2c(C)c(CCC(=O)NC3CC3)c(=O)oc2c1C`, the inhibition was 162% (active).

For the compound `O=C(N=C1SC2CS(=O)(=O)CC2N1c1cc(Cl)ccc1Cl)C1CC1` (configuration not stated), the inhibition is 0.93%.

Regarding `CC1(C)CC(=O)C=C(c2ccc(COC(=O)c3cc(F)cc(F)c3)cc2)C1=O`, the inhibition was -0.96%.

With `Cc1ccc(CSCC(=O)N(C)CC(=O)Nc2ccc(C)cc2)cc1`, the inhibition was -2.58%.

As for `CCCc1cc(=O)[nH]c(SCc2cc(=O)oc3c(C)c(C)ccc23)n1`, the inhibition is -1.06%.

Regarding `CC(=O)N1CCC(C(=O)Nc2nc(-c3ccccc3)ns2)CC1`, the inhibition was -0.01%.

Consider `COc1ccc(OCC(=O)N2CCN(C(=O)c3cccs3)CC2)cc1`, for which the inhibition was 1.53%.

As to `CSc1nnc(-c2ccncc2)n1CCCN1CCCC1=O`, the inhibition is 0.93%.

Consider `N#Cc1ccc(OCc2nnc(-c3ccc([N+](=O)[O-])cc3)o2)cc1`, for which the inhibition is 0.59%.

`Cn1nc(N)c2ncc(C(Cl)(Cl)Cl)nc21`: the inhibition is -3.83%.

Consider `CCS(=O)(=O)Nc1ccc(C2=NN(C(C)=O)C(c3cccs3)C2)cc1` (configuration not stated), for which the inhibition is 591% [above what the read-out allows, likely interference] (active).

Consider `CC(C)(C)C(=O)Nc1cccc(-c2ccc[nH]2)n1`, for which the inhibition was 29.7% (active).

`Cc1cc(C)c2c(n1)nn1c(-n3ccnc3)cc(C)nc21`: the inhibition is 27.6% (active).

As for `N#C[C@]1(S(=O)(=O)c2ccccc2)C[C@@H]2ON=C(c3cccc(Br)c3)[C@@H]2C1`, the inhibition is 2.3%.

As to `CN(Cc1ccccc1)C(=O)CCNC(=O)Cn1cnc2ccccc2c1=O`, the inhibition is 5.26%.

`CN1CCC[C@@H]1CCO[C@](C)(c1ccccc1)c1ccc(Cl)cc1`: the inhibition was -4.31%.

Turning to `COC(=O)C(NS(=O)(=O)c1ccc(F)cc1)c1ccccc1` (configuration not stated), the inhibition was 1.52%.

Take `CC(Oc1ccc2c(-c3ccccc3)cc(=O)oc2c1)C(=O)NC(Cc1c[nH]c2ccccc12)C(=O)O` (configuration not stated): the inhibition was -3.79%.

For the compound `CS(=O)(=O)Nc1ccc(C2=NN(S(C)(=O)=O)C(c3cccs3)C2)cc1` (configuration not stated), the inhibition was 73.8% (active).

With `COc1cc(OC)cc(C(=O)Nc2ccc(-c3nc4ccccc4o3)c(O)c2)c1`, the inhibition is 38% (active).

Take `Cc1cc(Nc2cc(N3CCN(C)CC3)nc(Sc3ccc(NC(=O)C4CC4)cc3)n2)n[nH]1`: the inhibition was 0.5%.

Regarding `c1cnc(N2CCN(c3ccc4ccccc4n3)CC2)nc1`, the inhibition is 2.95%.

Consider `C[C@H](O)[C@@H]1C(=O)N2CCc3c([nH]c4ccccc34)[C@@H]2C[C@@H]1N(C)C(=O)Nc1ccc(F)cc1`, for which the inhibition was 55.9% (active).

For `COc1ccc2ccn(C)c2c1`, the inhibition was 0%.

As to `O=C(COc1ccc2ccccc2c1)N1CCN(C(=O)c2cccs2)CC1`, the inhibition was -0.2%.

As for `CC1(C)CN(c2ccc(-c3ccnc4ncnn34)cc2)C1=O`, the inhibition is 809% [above what the read-out allows, likely interference] (active).

`Cc1cccc(C)c1NC(=O)C1CCCN1C(=O)OC(C)(C)C` (configuration not stated): the inhibition was -0.82%.

Regarding `COCCCn1c(CCC(=O)O)ccc1-c1ccc(F)cc1`, the inhibition is 50.6% (active).

One may read the inhibition as the change of the read-out against control, counted positive when it falls.

Source of the values: PubChem BioAssay AID588726 (The Scripps Research Institute Molecular Screening Center, 2011).
